Source: PubChem BioAssay AID1159580 (chemical genetic matrix, 2015)
“And” between values parts separate entries of the source, which are not always exact repeats. Identical values can stand only once. The campaign covered roughly 5,500 compounds. About 2,000 (36%) were called active. About 18% were inconclusive and are not listed. Cut-off read from the data, not from the text of the source: active = normalized growth mostly below about 0.91 (no sharp cut-off); inconclusive = no clear call, values can overlap the other calls; inactive = mostly above about 0.92. This is one part of the list.

Test: chemical genetic growth profiling, strain panel (AID 1159580);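 note: tested at 20 µM; growth read once vehicle control cultures reached saturation at 30 °C; 1 = growth at the plate median or of vehicle wells; lower values mean less growth of the strain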
Conditions: S. cerevisiae deletion strains, growth OD
[1] = locus YAL013W, strain DEP1, stronger effect = lower value
[2] = locus YBR229C, strain ROT2, stronger effect = lower value
[3] = locus YCL061C, strain MRC1, stronger effect = lower value
[4] = locus YDL101C, strain DUN1, stronger effect = lower value
[5] = locus YDR150W, strain NUM1, stronger effect = lower value
[6] = locus YEL061C, strain CIN8, stronger effect = lower value
[7] = locus YGR078C, strain PAC10, stronger effect = lower value
[8] = locus YHR030C, strain SLT2, stronger effect = lower value
[9] = locus YHR087W, strain rtc3, stronger effect = lower value
[10] = locus YJL187C, strain SWE1, stronger effect = lower value
[11] = locus YJR043C, strain POL32, stronger effect = lower value
[12] = locus YJR075W, strain HOC1, stronger effect = lower value
[13] = locus YKL190W, strain CNB1, stronger effect = lower value
[14] = locus YLR039C, strain RIC1, stronger effect = lower value
[15] = locus YLR058C, strain SHM2 (second series), stronger effect = lower value
[16] = locus YLR085C, strain ARP6, stronger effect = lower value
[17] = locus YLR262C, strain YPT6, stronger effect = lower value
[18] = locus YML094W, strain GIM5, stronger effect = lower value
[19] = locus YMR219W, strain ESC1, stronger effect = lower value
[20] = locus YNL128W, strain TEP1, stronger effect = lower value
[21] = locus YNL153C, strain GIM3, stronger effect = lower value
[22] = locus YNL298W, strain CLA4 (second series), stronger effect = lower value
[23] = locus YNL322C, strain KRE1, stronger effect = lower value
[24] = locus YNR030W, strain Alg12, stronger effect = lower value
[25] = locus YPL055C, strain LGE1, stronger effect = lower value
[26] = locus YPL241C, strain CIN2, stronger effect = lower value
[27] = locus YPR135W, strain CTF4, stronger effect = lower value
[28] = locus YDL134C, strain PPH21, stronger effect = lower value

Measured: normalized growth

Cc1[nH]n(C)c(=O)c1N=Nc1ccc(Cl)cc1
inactive: [5] 0.835 | locus YGR229C, strain SMI1, stronger effect = lower value 0.979 | [9] 0.926 | [11] 0.945 | [12] 0.912 | [20] 0.965 | [23] 0.96 | [25] 0.78
active: [1] 0.892 | [2] 0.886 | [3] 0.864 | [4] 0.82 | [6] 0.598 | [7] 0.906 | [8] 0.143 | [10] 0.875 | [13] 0.915 | [14] 0.342 | [15] 0.912 | [16] 0.115 | [17] 0.393 | [18] 0.764 | [19] 0.924 | [21] 0.894 | [22] 0.689 | [24] 0.881 | [26] 0.753 | [27] 0.242

Cc1ccc(N=Nc2c(C)[nH]n(C)c2=O)cc1
active: [1] 0.931 | [2] 0.921 | [28] 0.886 | [6] 0.839 | [8] 0.433 | [11] 0.896 | [14] 0.332 | [16] 0.407 | [17] 0.352 | [18] 0.822 | [26] 0.82 | [27] 0.431
inactive: [4] 0.918 | [5] 0.92 | [7] 0.959 | [9] 0.974 | [12] 0.969 | [13] 0.946 | [15] 0.955 | [19] 0.964 | [21] 0.945 | [22] 0.87 | [23] 0.991 | [24] 0.897 | [25] 0.847

COc1cc(O)cc(OC)c1OC
inactive: [1] 1.05 | locus YAL021C, strain ccr4, stronger effect = lower value 0.982 | locus YAL026C, strain drs2, stronger effect = lower value 0.974 | locus YAL030W, strain snc1, stronger effect = lower value 0.977 | locus YBL061C, strain skt5, stronger effect = lower value 0.98 | locus YBR009C, strain hhf1, stronger effect = lower value 0.964 | locus YBR021W, strain FUR4, stronger effect = lower value 1.01 | locus YBR023C, strain chs3, stronger effect = lower value 0.999 | locus YBR171W, strain sec66, stronger effect = lower value 0.978 | [2] 1.01 | locus YBR231C, strain swc5, stronger effect = lower value 0.992 | locus YBR279W, strain paf1, stronger effect = lower value 0.992 | locus YCL011C, strain gbp2, stronger effect = lower value 0.969 | locus YCL016C, strain dcc1, stronger effect = lower value 0.997 | locus YCL029C, strain bik1, stronger effect = lower value 1.01 | [3] 0.986 | locus YCL069W, strain vba3, stronger effect = lower value 0.978 | locus YCR088W, strain abp1, stronger effect = lower value 0.987 | locus YDL005C, strain med2, stronger effect = lower value 0.967 | locus YDL035C, strain GPR1, stronger effect = lower value 1.05 | locus YDL040C, strain nat1, stronger effect = lower value 0.989 | locus YDL074C, strain BRE1, stronger effect = lower value 1.04 | [4] 1.02 | [28] 1.01 | locus YDL185W, strain tfp1, stronger effect = lower value 1 | locus YDL192W, strain arf1, stronger effect = lower value 1.03 | locus YDR001C, strain nth1, stronger effect = lower value 0.972 | locus YDR069C, strain doa4, stronger effect = lower value 0.962 | locus YDR101C, strain arx1, stronger effect = lower value 1 | locus YDR137W, strain rgp1, stronger effect = lower value 0.998 | locus YDR159W, strain sac3, stronger effect = lower value 0.925 | locus YDR162C, strain NBP2, stronger effect = lower value 1.06 | locus YDR195W, strain ref2 0.918 | locus YDR297W, strain sur2, stronger effect = lower value 0.986 | locus YDR318W, strain mcm21, stronger effect = lower value 1.01 | locus YDR334W, strain swr1, stronger effect = lower value 0.975 | locus YDR335W, strain msn5, stronger effect = lower value 0.991 | locus YDR388W, stronger effect = lower value 1.01 | locus YDR392W, strain spt3, stronger effect = lower value 0.942 | locus YDR502C, strain sam2, stronger effect = lower value 0.999 | locus YEL003W, strain gim4, stronger effect = lower value 0.987 | locus YEL037C, strain rad23, stronger effect = lower value 0.988 | locus YEL061C, strain CIN8 (second series), stronger effect = lower value 0.961 | [6] 1.02 | locus YER015W, strain faa2, stronger effect = lower value 1 | locus YER016W, strain bim1, stronger effect = lower value 0.995 | locus YER110C, stronger effect = lower value 1 | locus YER111C, strain swi4, stronger effect = lower value 0.967 | locus YER155C, strain BEM2 (second series), stronger effect = lower value 0.97 | locus YER155C, strain BEM2, stronger effect = lower value 1.02 | locus YER167W, strain BCK2, stronger effect = lower value 1.02 | locus YFR010W, strain ubp6, stronger effect = lower value 0.962 | locus YGL078C, strain dbp3, stronger effect = lower value 1.01 | locus YGL086W, strain mad1, stronger effect = lower value 1.01 | locus YGL167C, strain pmr1, stronger effect = lower value 0.954 | locus YGL173C, strain kem1, stronger effect = lower value 0.99 | locus YGL227W, strain vid30, stronger effect = lower value 0.97 | locus YGL240W, strain doc1, stronger effect = lower value 0.945 | locus YGL248W, strain PDE1, stronger effect = lower value 1.04 | locus YGL253W, strain hxk2, stronger effect = lower value 0.995 | locus YGR135W, strain pre9, stronger effect = lower value 1.01 | locus YGR252W, strain gcn5, stronger effect = lower value 1.03 | locus YHR013C, strain ard1, stronger effect = lower value 0.923 | locus YHR027C, strain rpn1, stronger effect = lower value 0.993 | [8] 1.02 and 0.996 | locus YHR079C, strain IRE1 (second series), stronger effect = lower value 0.995 | locus YHR079C, strain IRE1, stronger effect = lower value 0.983 | locus YHR094C, strain hxt1, stronger effect = lower value 0.992 | locus YHR129C, strain ARP1, stronger effect = lower value 1.02 | locus YHR142W, strain chs7, stronger effect = lower value 1.01 | locus YHR200W, strain rpn10, stronger effect = lower value 1.01 | locus YIL066C, strain RNR3, stronger effect = lower value 1.03 | locus YIL073C, strain SPO22, stronger effect = lower value 1.06 | locus YIL125W, strain kgd1, stronger effect = lower value 1.01 | locus YIR030C, strain dcg1, stronger effect = lower value 1 | locus YJL092W, strain hpr5, stronger effect = lower value 0.982 | locus YJL095W, strain BCK1 (second series), stronger effect = lower value 0.996 | locus YJL095W, strain BCK1, stronger effect = lower value 1.05 and 0.999 | locus YJL115W, strain asf1, stronger effect = lower value 0.992 | locus YJL129C, strain trk1, stronger effect = lower value 0.97 | locus YJL134W, strain LCB3, stronger effect = lower value 1.03 | locus YJL154C, strain vps35, stronger effect = lower value 0.983 | locus YJL164C, strain tpk1, stronger effect = lower value 0.971 | locus YJL166W, strain qcr8, stronger effect = lower value 0.993 | locus YJL168C, strain set2, stronger effect = lower value 1.01 | locus YJL187C, strain SWE1 (second series), stronger effect = lower value 1.03 | [10] 0.977 | [11] 1.05 | locus YJR066W, strain TOR1, stronger effect = lower value 0.905 | locus YKL009W, strain mrt4, stronger effect = lower value 1.05 | locus YKL068W, stronger effect = lower value 1.01 | locus YKL085W, strain MDH1 (second series), stronger effect = lower value 1.02 | locus YKL085W, strain MDH1, stronger effect = lower value 1.02 | locus YKL160W, strain elf1, stronger effect = lower value 1 | locus YKR001C, strain vps1, stronger effect = lower value 1.01 | locus YKR026C, strain gcn3, stronger effect = lower value 0.945 | locus YKR091W, strain srl3, stronger effect = lower value 0.968 | locus YLL001W, strain dnm1, stronger effect = lower value 0.994 | locus YLL026W, stronger effect = lower value 0.998 | locus YLL041C, strain sdh2, stronger effect = lower value 1 | locus YLR027C, strain aat2, stronger effect = lower value 0.986 | [14] 1.11 | locus YLR058C, strain SHM2, stronger effect = lower value 1.03 | locus YLR102C, strain apc9, stronger effect = lower value 0.99 | locus YLR113W, strain HOG1, stronger effect = lower value 1.04 | locus YLR221C, strain rsa3, stronger effect = lower value 0.97 | locus YLR258W, strain gsy2, stronger effect = lower value 0.996 | locus YLR262C, strain YPT6 (second series), stronger effect = lower value 0.992 | [17] 1.15 | locus YLR268W, strain sec22, stronger effect = lower value 1.03 | locus YLR320W, strain mms22, stronger effect = lower value 0.984 | locus YLR342W, strain FKS1 (second series), stronger effect = lower value 1.04 | locus YLR342W, strain FKS1, stronger effect = lower value 0.957 | locus YLR357W, strain rsc2, stronger effect = lower value 0.948 | locus YLR370C, strain arc18, stronger effect = lower value 0.955 | locus YLR371W, strain rom2, stronger effect = lower value 1 | locus YLR384C, strain iki3, stronger effect = lower value 0.937 | locus YLR418C, strain cdc73, stronger effect = lower value 1.01 | locus YML016C, strain PPZ1, stronger effect = lower value 1.02 | locus YML032C, strain rad52, stronger effect = lower value 1.01 | locus YML120C, strain ndi1, stronger effect = lower value 0.97 | locus YML124C, strain tub3, stronger effect = lower value 1.01 | locus YMR058W, strain fet3, stronger effect = lower value 0.97 | locus YMR078C, strain ctf18, stronger effect = lower value 1 | locus YMR125W, strain sto1, stronger effect = lower value 0.984 | locus YMR129W, stronger effect = lower value 0.962 | locus YMR205C, strain PFK2, stronger effect = lower value 0.95 | locus YMR223W, strain ubp8, stronger effect = lower value 0.993 | locus YMR231W, strain pep5, stronger effect = lower value 0.994 | locus YMR307W, strain GAS1, stronger effect = lower value 1.08 | locus YNL067W, strain RPL9B, stronger effect = lower value 1.03 | locus YNL071W, strain lat1, stronger effect = lower value 0.994 | [20] 1.07 | [21] 1.01 | locus YNL183C, strain NPR1, stronger effect = lower value 0.928 | locus YNL209W, strain ssb2, stronger effect = lower value 0.983 | locus YNL233W, strain BNI4, stronger effect = lower value 1.03 | locus YNL248C, strain rpa49, stronger effect = lower value 1 | locus YNL250W, strain rad50, stronger effect = lower value 1.03 | locus YNL271C, strain bni1, stronger effect = lower value 1.01 | locus YNL298W, strain CLA4, stronger effect = lower value 1 | locus YNL307C, strain MCK1, stronger effect = lower value 0.996 | locus YNL322C, strain KRE1 (second series), stronger effect = lower value 0.964 | locus YNR049C, strain mso1, stronger effect = lower value 0.986 | locus YNR052C, strain pop2, stronger effect = lower value 0.996 | locus YOL006C, strain TOP1, stronger effect = lower value 1.22 | locus YOL012C, strain htz1 1.19 | locus YOL147C, strain pex11, stronger effect = lower value 1 | locus YOR001W, strain rrp6, stronger effect = lower value 1.01 | locus YOR061W, strain CKA2, stronger effect = lower value 1.04 | locus YOR069W, strain VPS5, stronger effect = lower value 1.01 | locus YOR070C, strain gyp1, stronger effect = lower value 0.993 | locus YOR080W, strain dia2, stronger effect = lower value 0.977 | locus YOR083W, strain WHI5, stronger effect = lower value 1 | locus YOR106W, strain vam3, stronger effect = lower value 1 | locus YOR136W, strain idh2, stronger effect = lower value 1.01 | locus YOR144C, strain elg1, stronger effect = lower value 1 | locus YOR184W, strain ser1, stronger effect = lower value 1.05 | locus YOR231W, strain MKK1, stronger effect = lower value 1 | locus YOR265W, strain rbl2, stronger effect = lower value 0.96 | locus YOR270C, strain vph1, stronger effect = lower value 0.986 | locus YOR290C, strain snf2, stronger effect = lower value 0.921 | locus YOR316C, strain cot1, stronger effect = lower value 0.993 | locus YPL051W, strain arl3, stronger effect = lower value 1.01 | locus YPL078C, strain atp4, stronger effect = lower value 0.988 | locus YPL106C, strain sse1, stronger effect = lower value 0.944 | locus YPL240C, strain hsp82, stronger effect = lower value 0.981 | locus YPL256C, strain CLN2, stronger effect = lower value 0.978 | locus YPR119W, strain clb2, stronger effect = lower value 1 | locus YPR141C, strain kar3, stronger effect = lower value 1.01 | locus YPR163C, strain tif3, stronger effect = lower value 1 | locus YPR167C, strain met16, stronger effect = lower value 1.01 | strain wtn01, stronger effect = lower value 1.02
